This is an account of results in the supplement of paper PMC4022240.

± gives the standard deviation.

Assay in all cases: peptide microarray binding signal (635 nm), min-max normalized on array (fraction of array maximum); higher = stronger binding
Holding throughout (conditions): peptide region: H3 20-32

The target of experiment [1] is T1, HaloTag-ATRX ADD domain (163-292).
T1 chain: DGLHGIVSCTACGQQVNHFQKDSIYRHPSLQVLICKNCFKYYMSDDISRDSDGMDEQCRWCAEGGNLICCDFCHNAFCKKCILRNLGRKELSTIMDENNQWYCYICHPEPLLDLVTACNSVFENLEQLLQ
An outline of the steps:
(§1)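 An Axon GenePix 4000B scanned the arrays at 635 nm for signal and at 532 nm to catch misprints. Those arrays held histone 13-mer peptide–cellulose conjugates printed in triplicate on nitrocellulose with a Cy3 tracer, blocked overnight at 4°C and probed for 1 h at 4°C with biotin-labelled HaloTag reader fusions (10 nM to 1 μM) plus streptavidin-Alexa Fluor 647 or with rabbit histone antibodies (1:10,000 to 1:2,000) plus anti-rabbit Alexa 647. Each binding signal is a triplicate-spot mean intensity, scaled min-max within its library.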

Experiment [2] has as its target HaloTag-ING2 PHD (mouse Ing2 200-280). In outline: as §1
For experiment [3], the target named is anti-H3K4me3 antibody ab8580. In outline:
as §1

Experiment [4] deals with anti-H3K9me3 antibody ab8898. An outline of the steps:
as §1

Where [5] appears, read: peptide modifications: H3K23me2, binder concentration: 1:2,000 dilution.
[6] abbreviates: peptide modifications: H3K23me2, binder concentration: 1:10,000 dilution.
Where [7] appears, read: peptide modifications: H3K23me2 H3K27me1, binder concentration: 1:2,000 dilution.
Where [8] appears, read: peptide modifications: H3K23me2 H3K27me1, binder concentration: 1:10,000 dilution.
Where [9] appears, read: peptide modifications: H3K23me3 H3K27me3, binder concentration: 1:2,000 dilution.
[10] abbreviates: peptide modifications: H3K23me3 H3K27me3, binder concentration: 1:10,000 dilution.
The mark [11] stands for this setting: peptide modifications: H3K23me2 H3K27me2, binder concentration: 1:2,000 dilution.
[12] abbreviates: peptide modifications: H3K23me2 H3K27me2, binder concentration: 1:10,000 dilution.
Setting [13] is: peptide modifications: H3K23me3 H3K27me1, binder concentration: 1:2,000 dilution.
Setting [14] is: peptide modifications: H3K23me3 H3K27me1, binder concentration: 1:10,000 dilution.
Where [15] appears, read: peptide modifications: H3K23me2 H3K27ac, binder concentration: 1:2,000 dilution.
Setting [16] is: peptide modifications: H3K23me2 H3K27ac, binder concentration: 1:10,000 dilution.
Where [17] appears, read: peptide modifications: H3K23me3, binder concentration: 1:2,000 dilution.
[18] abbreviates: peptide modifications: H3K23me3, binder concentration: 1:10,000 dilution.
Setting [19] is: peptide modifications: H3K23me3 H3K27me2, binder concentration: 1:2,000 dilution.
Where [20] appears, read: peptide modifications: H3K23me3 H3K27me2, binder concentration: 1:10,000 dilution.
Setting [21] is: peptide modifications: H3K23me2 H3K27me3, binder concentration: 1:2,000 dilution.
The mark [22] stands for this setting: peptide modifications: H3K23me2 H3K27me3, binder concentration: 1:10,000 dilution.
Setting [23] is: peptide modifications: H3K23me3 H3K27ac, binder concentration: 1:2,000 dilution.
Setting [24] is: peptide modifications: H3K23me3 H3K27ac, binder concentration: 1:10,000 dilution.

Consider LATKAARKSAPAT [H3 20-32 L A T Kme2 A A R K S A P A T], for which the “peptide microarray binding signal” value in experiment [1] (peptide modifications: H3K23me2, binder concentration: 50 nM) was 0.00671 ± 0.00021; in experiment [1] (peptide modifications: H3K23me2, binder concentration: 500 nM), 0.0138 ± 0.00038; in experiment [2] (peptide modifications: H3K23me2, binder concentration: 10 nM) it was 0.0263 ± 0.0081; in experiment [2] (peptide modifications: H3K23me2, binder concentration: 100 nM) it was 0.0536 ± 0.02; in experiment [3] (setting [5]), 0.00836 ± 0.0018; in experiment [3] (setting [6]), 0.0156 ± 0.0071. In addition, the figures for the “peptide microarray binding signal” value in experiment [4] (setting [5]) and in experiment [4] (setting [6]) were 0.00609 ± 0.0003 and 0.00479 ± 0.00052, respectively.
Turning to LATKAARKSAPAT [H3 20-32 L A T Kme2 A A R Kme S A P A T], the “peptide microarray binding signal” value worked out at 0.00715 ± 0.00054 in experiment [1] (peptide modifications: H3K23me2 H3K27me1, binder concentration: 50 nM); 0.0135 ± 0.00043 in experiment [1] (peptide modifications: H3K23me2 H3K27me1, binder concentration: 500 nM); 0.0174 ± 0.00096 in experiment [2] (peptide modifications: H3K23me2 H3K27me1, binder concentration: 10 nM); 0.0216 ± 0.00093 in experiment [2] (peptide modifications: H3K23me2 H3K27me1, binder concentration: 100 nM); 0.00978 ± 0.0012 in experiment [3] (setting [7]); 0.0104 ± 0.00071 in experiment [3] (setting [8]). The “peptide microarray binding signal” value in experiment [4] (setting [7]) was found to be 0.00618 ± 0.00062; in experiment [4] (setting [8]), 0.00628 ± 0.00021.
For the molecule LATKAARKSAPAT [H3 20-32 L A T Kme3 A A R Kme3 S A P A T], the “peptide microarray binding signal” value in experiment [1] (peptide modifications: H3K23me3 H3K27me3, binder concentration: 50 nM) stood at 0.00527 ± 0.00011; in experiment [1] (peptide modifications: H3K23me3 H3K27me3, binder concentration: 500 nM), 0.00571 ± 0.00016; in experiment [2] (peptide modifications: H3K23me3 H3K27me3, binder concentration: 10 nM), 0.0186 ± 0.00059; in experiment [2] (peptide modifications: H3K23me3 H3K27me3, binder concentration: 100 nM), 0.0317 ± 0.00033; in experiment [3] (setting [9]), 0.0764 ± 0.0055; in experiment [3] (setting [10]), 0.116 ± 0.014. The “peptide microarray binding signal” value stood at 0.115 ± 0.01 in experiment [4] (setting [9]) and 0.08 ± 0.0081 in experiment [4] (setting [10]).
For LATKAARKSAPAT [H3 20-32 L A T Kme2 A A R Kme2 S A P A T], the “peptide microarray binding signal” value in experiment [1] (peptide modifications: H3K23me2 H3K27me2, binder concentration: 50 nM) was determined as 0.00511 ± 6.7e-05; in experiment [1] (peptide modifications: H3K23me2 H3K27me2, binder concentration: 500 nM) it was 0.00781 ± 0.00026; in experiment [2] (peptide modifications: H3K23me2 H3K27me2, binder concentration: 10 nM), 0.0143 ± 0.0011; in experiment [2] (peptide modifications: H3K23me2 H3K27me2, binder concentration: 100 nM), 0.0265 ± 0.003; in experiment [3] (setting [11]) it was 0.001114 ± 9.2e-06; in experiment [3] (setting [12]) it was 0.000799 ± 8.3e-06. For the same molecule, the “peptide microarray binding signal” value stood at 0.000861 ± 5.4e-05 in experiment [4] (setting [11]) and 0.000692 ± 1.9e-05 in experiment [4] (setting [12]).
As for LATKAARKSAPAT [H3 20-32 L A T Kme3 A A R Kme S A P A T], the “peptide microarray binding signal” value in experiment [1] (peptide modifications: H3K23me3 H3K27me1, binder concentration: 50 nM) is 0.00426 ± 0.00018; in experiment [1] (peptide modifications: H3K23me3 H3K27me1, binder concentration: 500 nM), 0.00776 ± 0.00023; in experiment [2] (peptide modifications: H3K23me3 H3K27me1, binder concentration: 10 nM), 0.0209 ± 0.0012; in experiment [2] (peptide modifications: H3K23me3 H3K27me1, binder concentration: 100 nM), 0.0322 ± 0.00049; in experiment [3] (setting [13]), 0.0821 ± 0.0052; in experiment [3] (setting [14]), 0.0667 ± 0.0068. The entries for the “peptide microarray binding signal” value in experiment [4] (setting [13]) and in experiment [4] (setting [14]) were 0.0232 ± 0.0031 and 0.0156 ± 0.0017, respectively.
As to LATKAARKSAPAT [H3 20-32 L A T Kme2 A A R Kac S A P A T], the “peptide microarray binding signal” value in experiment [1] (peptide modifications: H3K23me2 H3K27ac, binder concentration: 50 nM) was determined as 0.008464 ± 6.7e-05; in experiment [1] (peptide modifications: H3K23me2 H3K27ac, binder concentration: 500 nM), 0.01538 ± 0.00011; in experiment [2] (peptide modifications: H3K23me2 H3K27ac, binder concentration: 10 nM), 0.0514 ± 0.0022; in experiment [2] (peptide modifications: H3K23me2 H3K27ac, binder concentration: 100 nM), 0.0701 ± 0.0049; in experiment [3] (setting [15]) it was 0.0156 ± 0.00055; in experiment [3] (setting [16]), 0.0145 ± 0.00025. Further, the “peptide microarray binding signal” value in experiment [4] (setting [15]) was found to be 0.0072 ± 0.0012; in experiment [4] (setting [16]), 0.00513 ± 0.00017.
Take LATKAARKSAPAT [H3 20-32 L A T Kme3 A A R K S A P A T]: the “peptide microarray binding signal” value in experiment [1] (peptide modifications: H3K23me3, binder concentration: 50 nM) came out at 0.00323 ± 0.00014; in experiment [1] (peptide modifications: H3K23me3, binder concentration: 500 nM) it was 0.00476 ± 6.4e-05; in experiment [2] (peptide modifications: H3K23me3, binder concentration: 10 nM), 0.00931 ± 0.00034; in experiment [2] (peptide modifications: H3K23me3, binder concentration: 100 nM), 0.0181 ± 0.00055; in experiment [3] (setting [17]) it was 0.0211 ± 0.0028; in experiment [3] (setting [18]), 0.0168 ± 0.00023. Also, the “peptide microarray binding signal” value in experiment [4] (setting [17]) was 0.0113 ± 0.0027; in experiment [4] (setting [18]) it was 0.00634 ± 0.00064.
LATKAARKSAPAT [H3 20-32 L A T Kme3 A A R Kme2 S A P A T]: the “peptide microarray binding signal” value came to 0.00871 ± 0.00075 in experiment [1] (peptide modifications: H3K23me3 H3K27me2, binder concentration: 50 nM); 0.0107 ± 0.0013 in experiment [1] (peptide modifications: H3K23me3 H3K27me2, binder concentration: 500 nM); 0.0148 ± 0.0008 in experiment [2] (peptide modifications: H3K23me3 H3K27me2, binder concentration: 10 nM); 0.0242 ± 0.0018 in experiment [2] (peptide modifications: H3K23me3 H3K27me2, binder concentration: 100 nM); 0.0639 ± 0.034 in experiment [3] (setting [19]); 0.0807 ± 0.021 in experiment [3] (setting [20]). Besides, the “peptide microarray binding signal” value in experiment [4] (setting [19]) is 0.0464 ± 0.016; in experiment [4] (setting [20]), 0.0257 ± 0.0034.
LATKAARKSAPAT [H3 20-32 L A T Kme2 A A R Kme3 S A P A T]: the “peptide microarray binding signal” value stood at 0.0058 ± 9.2e-05 in experiment [1] (peptide modifications: H3K23me2 H3K27me3, binder concentration: 50 nM); 0.00581 ± 0.00013 in experiment [1] (peptide modifications: H3K23me2 H3K27me3, binder concentration: 500 nM); 0.01343 ± 4.8e-05 in experiment [2] (peptide modifications: H3K23me2 H3K27me3, binder concentration: 10 nM); 0.0205 ± 0.00075 in experiment [2] (peptide modifications: H3K23me2 H3K27me3, binder concentration: 100 nM); 0.02482 ± 0.00013 in experiment [3] (setting [21]); 0.0215 ± 0.00042 in experiment [3] (setting [22]). For the same molecule, the “peptide microarray binding signal” value was found to be 0.0892 ± 0.0073 in experiment [4] (setting [21]) and 0.0609 ± 0.0066 in experiment [4] (setting [22]).
As to LATKAARKSAPAT [H3 20-32 L A T Kme3 A A R Kac S A P A T], the “peptide microarray binding signal” value stood at 0.00665 ± 0.00019 in experiment [1] (peptide modifications: H3K23me3 H3K27ac, binder concentration: 50 nM); 0.0131 ± 0.00029 in experiment [1] (peptide modifications: H3K23me3 H3K27ac, binder concentration: 500 nM); 0.0614 ± 0.0049 in experiment [2] (peptide modifications: H3K23me3 H3K27ac, binder concentration: 10 nM); 0.0929 ± 0.0012 in experiment [2] (peptide modifications: H3K23me3 H3K27ac, binder concentration: 100 nM); 0.18 ± 0.021 in experiment [3] (setting [23]); 0.218 ± 0.01 in experiment [3] (setting [24]). In addition, the “peptide microarray binding signal” value was 0.11 ± 0.011 in experiment [4] (setting [23]) and 0.042 ± 0.002 in experiment [4] (setting [24]).
